A number with no mark means an inactive call. Calls of active or inactive are those of the source. Cut-off read from the data, not from the text of the source, unless noted: active = inhibition above about 42%; inactive = the rest. Numbered stars: 1 amine (or outer) side, 2 acyl side, 3 side chain; on linkers, the order of the positions; unused ones are H or OH. Bridge positions count the residues as written; N and C are the ends. Square brackets hold non-standard residues; d marks the D form. Peptide text beside a SMILES is read from it. ξ: configuration not given here. X1 = CC[C@H](CCC[C@@H](O)[C@@H](C)C(=O)O[C@H](C)[C@@H](C)C/C=C(C)/C(=C\C(=O)[*:1])OC)O[*:2]; NMeξIle = CC[C@H](C)C(NC)C(=O)O; NMeV = CN[C@H](C(=O)O)C(C)C; NMeS = CN[C@@H](CO)C(=O)O

Chain of Nuclear receptor subfamily 5 group A member 2 (Homo sapiens) (O00482 whole entry, looked up): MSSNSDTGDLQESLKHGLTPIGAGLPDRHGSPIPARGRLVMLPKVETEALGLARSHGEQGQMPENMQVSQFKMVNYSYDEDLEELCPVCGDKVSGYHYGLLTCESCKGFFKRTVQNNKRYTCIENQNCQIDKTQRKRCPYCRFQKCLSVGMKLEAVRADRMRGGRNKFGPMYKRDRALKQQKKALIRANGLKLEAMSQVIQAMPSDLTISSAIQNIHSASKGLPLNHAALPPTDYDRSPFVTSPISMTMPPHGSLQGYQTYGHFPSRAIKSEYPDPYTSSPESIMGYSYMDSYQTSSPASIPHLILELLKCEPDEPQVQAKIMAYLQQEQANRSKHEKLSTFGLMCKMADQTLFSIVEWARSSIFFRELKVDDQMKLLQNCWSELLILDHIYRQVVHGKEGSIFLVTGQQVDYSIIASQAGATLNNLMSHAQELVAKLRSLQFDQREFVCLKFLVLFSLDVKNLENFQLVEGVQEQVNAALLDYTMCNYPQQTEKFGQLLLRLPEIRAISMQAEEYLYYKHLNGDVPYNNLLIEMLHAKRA

System in the first experiment: not listed separately
In words: StAR promoter reporter inhibitors, counter-screen for LRH-1 inverse agonist project, cell-based, luminescence, high throughput (AID 651611; in the data active = inhibition above about 28%). Conditions: StAR promoter luciferase reporter counterscreen, at 3.6 µM, hits give high values. For orientation: Counterscreens check selectivity or assay interference.
Usually inhibition stands for the change of the read-out against control, counted positive when it falls. Regarding `CCC1(O)C(=O)OCc2c1cc1n(c2=O)Cc2cc3c(N)cccc3nc2-1` (stereo not given), the inhibition was 83.6% (active).

Take `CCCOC(c1ccccc1)(c1ccc(C(F)(F)F)cc1)C(Oc1nc(C)cc(C)n1)C(=O)O` (stereo not given): the inhibition is 75.5% (active).

In the case of `N=c1c2c(n(Cc3ccc(F)cc3)c3c1CCC3)CCC2`, the inhibition was 41.6% (active).

As to `Cc1cc(/C=N/n2cnnc2)c(C)n1-c1ccc(OCc2ccc(Cl)cc2Cl)cc1`, the inhibition was 36.5% (active).

Consider `CCN(CC)c1ccc2nc3ccc(N)cc3[n+](-c3ccccc3)c2c1`, for which the inhibition was 75.2% (active).

In the case of `Cc1ccc2[nH]c3nc(N/N=C/c4cccc(O)c4)nnc3c2c1`, the inhibition is 51% (active).

Consider `CCCC(=O)NC(c1ccccc1Cl)c1ccc2cccnc2c1O` (stereo not given), for which the inhibition is 82.7% (active).

Take `CN(Cc1cnc2nc(N)nc(N)c2n1)c1ccc(C(=O)NC(CCC(=O)O)C(=O)O)cc1C(F)(F)F` (stereo not given): the inhibition was 79.6% (active).

For the molecule `O=[N+]([O-])c1ccc(Sc2cccc[n+]2[O-])c2nonc12`, the inhibition is 98.1% (active).

Turning to `COc1cc(C=NO)nc(-c2ccccn2)c1`, the inhibition is 85.6% (active).

As for `COc1ccc(Cn2c(-c3ccc(C)cc3)c[n+]3ccccc23)cc1`, the inhibition was 50.2% (active).

In the case of `Cc1ccc(S(=O)(=O)/N=C2\C=C(Nc3ccc(O)cc3)C(=O)c3ccccc32)cc1`, the inhibition was 90.3% (active).

Consider `CC[n+]1c(C=C2C=C(C)OC(C)=C2)sc2ccccc21`, for which the inhibition is 70.3% (active).

For `CCCCCn1c2c(c(=N)c3ccccc31)CCC2`, the inhibition is 44.3% (active).

As for `CCOc1ccccc1O[C@H](c1ccccc1)[C@H]1CNCCO1`, the inhibition is 12.6%.

On to `COC(=O)C1=C(CN2CCCc3ccccc32)NC(=O)NC1c1ccc(F)cc1` (stereo not given), for which the inhibition is 71.5% (active).

For `CC(=NNC(=S)Nc1cccc(C)c1)c1ccccn1`, the inhibition is 85.1% (active).

As to `CC(C)(C)N(Cc1ccc2c(c1)OCO2)C(=O)/C=C\S(=O)c1ccccc1` (stereo not given), the inhibition was 34.7% (active).

Take `COc1ccccc1-n1cc([C@@H]2C[C@H]3CN(c4ccccc4)C(=O)[C@]34CCCN24)cn1`: the inhibition is 36.2% (active).

As to `COc1ccc2cc3cc(C(=O)Nc4cc(OC)c(OC)c(OC)c4)oc3nc2c1`, the inhibition was 71% (active).

With `CCCc1nc2c(=O)n(C)c(=O)nc-2n(C)n1`, the inhibition was 56.5% (active).

As for `CC[C@@H]1CCC[C@@H](O)[C@@H](C)C(=O)O[C@H](C)[C@@H](C)C/C=C(C)/C(OC)=C\C(=O)N(C)C([C@@H](C)CC)C(=O)N(C)[C@@H](C(C)C)C(=O)N(C)[C@@H](COC)C(=O)N2CCC[C@H]2C(=O)N(C)[C@@H](C(C)C)C(=O)N2CCC[C@H]2C(=O)O1` (stereo not given in full) ([NMeξIle][NMeV][NMeS](Me)P[NMeV]P; linker N-C via X1), the inhibition was 83% (active).

For `CC1(C)CC(N2CCN(Cc3ccccc3)CC2)=CC(=[N+]2CCCCC2)C1`, the inhibition is 59.8% (active).

Regarding `Cc1ccc(-c2cc3cccc[n+]3cc2-c2ccc(C)cc2)cc1`, the inhibition was 56.9% (active).

`CC(=O)NC(c1ccc(Cl)cc1)c1ccc2cccnc2c1O` (stereo not given): the inhibition is 89.2% (active).

In the case of `CCN(CC)CCn1c2ccccc2c2cnc(N)c(C#N)c21`, the inhibition was 35.7% (active).

`C(=NNc1ccc2ccccc2n1)c1ccccn1`: the inhibition is 65.4% (active).

As for `CN(C)CCNc1ccc(CO)c2oc3ccc(O)cc3c(=O)c12`, the inhibition is 47.7% (active).

On to `CCCCCc1ccc(OCCC[n+]2ccccc2)c(CCCCC)c1`, for which the inhibition is 37.7% (active).

Consider `COc1ccc(CCNc2ncnc3c2oc2ccccc23)cc1OC`, for which the inhibition was 34.5% (active).

Take `COc1ccccc1C(=O)Nc1nc2ccccc2s1`: the inhibition is 85.9% (active).

Consider `CC(NNC(=S)N1CCN(c2ccccn2)CC1)c1nccc2ccccc12` (stereo not given), for which the inhibition is 80.9% (active).

As to `COc1cc(NS(C)(=O)=O)ccc1Nc1c2ccccc2nc2ccccc12`, the inhibition was 46.6% (active).

Take `CN(C)c1cc[n+](CC(=O)c2ccc(-c3ccccc3)cc2)cc1`: the inhibition was 43.8% (active).

On to `Cc1ccc2ccc3cccnc3c2n1`, for which the inhibition was 30.6% (active).

As to `CC1=NN(c2nc3ccccc3[nH]2)C(=O)C1Cc1ccccc1` (stereo not given), the inhibition was 70.3% (active).

As to `N=c1c2c(-c3ccccc3)c(-c3ccccc3)n(Cc3ccccc3)c2ncn1CCO`, the inhibition is 57.2% (active).

Turning to `COc1cccc(Cn2c(NCc3cccnc3)nc3c2c(=O)n(C)c(=O)n3C)c1`, the inhibition is 59.4% (active).

Turning to `CC(C)(O)C#Cc1ccc([C@@H]2C[C@H]3CN(c4ccccc4)C(=O)[C@]34CCCN24)s1`, the inhibition is 61.3% (active).

For `O=C(N/N=C(\c1ccccc1)c1cccnc1)c1cccc(F)c1`, the inhibition is 84% (active).

The next experiment has as its target Nuclear receptor subfamily 5 group A member 2 (Homo sapiens) (UniProt O00482). In words: LRH-1 (NR5A2) inverse agonists, retest, confirmation, cell-based, luminescence (AID 651613).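 Note: HEK293T cells co-transfected with LRH-1 and StAR promoter luciferase reporter; 0% = vehicle wells and 100% = parental cells lacking receptor.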 Conditions: cell-based LRH-1 luciferase reporter, inverse agonism; at 3.6 µM; hits give high values. On the technique in general: Reporter assays use an easily measured gene product as a stand-in for the process of interest.
For `CCC1(O)C(=O)OCc2c1cc1n(c2=O)Cc2cc3c(N)cccc3nc2-1` (stereo not given), the inhibition was 104% (active).

As to `CCCOC(c1ccccc1)(c1ccc(C(F)(F)F)cc1)C(Oc1nc(C)cc(C)n1)C(=O)O` (stereo not given), the inhibition was 96.3% (active).

As to `N=c1c2c(n(Cc3ccc(F)cc3)c3c1CCC3)CCC2`, the inhibition was 80.3% (active).

With `Cc1cc(/C=N/n2cnnc2)c(C)n1-c1ccc(OCc2ccc(Cl)cc2Cl)cc1`, the inhibition was 67% (active).

With `CCN(CC)c1ccc2nc3ccc(N)cc3[n+](-c3ccccc3)c2c1`, the inhibition was 111% (active).

Consider `Cc1ccc2[nH]c3nc(N/N=C/c4cccc(O)c4)nnc3c2c1`, for which the inhibition is 65.6% (active).

Turning to `CCCC(=O)NC(c1ccccc1Cl)c1ccc2cccnc2c1O` (stereo not given), the inhibition is 99.2% (active).

Consider `CN(Cc1cnc2nc(N)nc(N)c2n1)c1ccc(C(=O)NC(CCC(=O)O)C(=O)O)cc1C(F)(F)F` (stereo not given), for which the inhibition was 56.4% (active).

For `O=[N+]([O-])c1ccc(Sc2cccc[n+]2[O-])c2nonc12`, the inhibition was 111% (active).

In the case of `COc1cc(C=NO)nc(-c2ccccn2)c1`, the inhibition was 96% (active).

Take `COc1ccc(Cn2c(-c3ccc(C)cc3)c[n+]3ccccc23)cc1`: the inhibition was 96.1% (active).

`Cc1ccc(S(=O)(=O)/N=C2\C=C(Nc3ccc(O)cc3)C(=O)c3ccccc32)cc1`: the inhibition was 106% (active).

As for `CC[n+]1c(C=C2C=C(C)OC(C)=C2)sc2ccccc21`, the inhibition is 108% (active).

Turning to `CCCCCn1c2c(c(=N)c3ccccc31)CCC2`, the inhibition is 108% (active).

Consider `CCOc1ccccc1O[C@H](c1ccccc1)[C@H]1CNCCO1`, for which the inhibition is 8.61%.

Turning to `COC(=O)C1=C(CN2CCCc3ccccc32)NC(=O)NC1c1ccc(F)cc1` (stereo not given), the inhibition was 17%.

`CC(=NNC(=S)Nc1cccc(C)c1)c1ccccn1`: the inhibition is 99.3% (active).

`CC(C)(C)N(Cc1ccc2c(c1)OCO2)C(=O)/C=C\S(=O)c1ccccc1` (stereo not given): the inhibition is 56.4% (active).

With `COc1ccccc1-n1cc([C@@H]2C[C@H]3CN(c4ccccc4)C(=O)[C@]34CCCN24)cn1`, the inhibition is 57.8% (active).

`COc1ccc2cc3cc(C(=O)Nc4cc(OC)c(OC)c(OC)c4)oc3nc2c1`: the inhibition is 55.1% (active).

For the molecule `CCCc1nc2c(=O)n(C)c(=O)nc-2n(C)n1`, the inhibition was 68.8% (active).

`CC[C@@H]1CCC[C@@H](O)[C@@H](C)C(=O)O[C@H](C)[C@@H](C)C/C=C(C)/C(OC)=C\C(=O)N(C)C([C@@H](C)CC)C(=O)N(C)[C@@H](C(C)C)C(=O)N(C)[C@@H](COC)C(=O)N2CCC[C@H]2C(=O)N(C)[C@@H](C(C)C)C(=O)N2CCC[C@H]2C(=O)O1` (stereo not given in full) ([NMeξIle][NMeV][NMeS](Me)P[NMeV]P; linker N-C via X1): the inhibition was 104% (active).

As for `CC1(C)CC(N2CCN(Cc3ccccc3)CC2)=CC(=[N+]2CCCCC2)C1`, the inhibition was 88.3% (active).

In the case of `Cc1ccc(-c2cc3cccc[n+]3cc2-c2ccc(C)cc2)cc1`, the inhibition was 91.7% (active).

Regarding `CC(=O)NC(c1ccc(Cl)cc1)c1ccc2cccnc2c1O` (stereo not given), the inhibition is 104% (active).

Regarding `CCN(CC)CCn1c2ccccc2c2cnc(N)c(C#N)c21`, the inhibition was 65.8% (active).

With `C(=NNc1ccc2ccccc2n1)c1ccccn1`, the inhibition was 51% (active).

Take `CN(C)CCNc1ccc(CO)c2oc3ccc(O)cc3c(=O)c12`: the inhibition is 53.7% (active).

`CCCCCc1ccc(OCCC[n+]2ccccc2)c(CCCCC)c1`: the inhibition is 83.3% (active).

Take `COc1ccc(CCNc2ncnc3c2oc2ccccc23)cc1OC`: the inhibition was 51.8% (active).

Turning to `COc1ccccc1C(=O)Nc1nc2ccccc2s1`, the inhibition is 86.4% (active).

Regarding `CC(NNC(=S)N1CCN(c2ccccn2)CC1)c1nccc2ccccc12` (stereo not given), the inhibition is 97.1% (active).

Turning to `COc1cc(NS(C)(=O)=O)ccc1Nc1c2ccccc2nc2ccccc12`, the inhibition is 108% (active).

For `CN(C)c1cc[n+](CC(=O)c2ccc(-c3ccccc3)cc2)cc1`, the inhibition was 82.3% (active).

For the molecule `Cc1ccc2ccc3cccnc3c2n1`, the inhibition is 50.2% (active).

`CC1=NN(c2nc3ccccc3[nH]2)C(=O)C1Cc1ccccc1` (stereo not given): the inhibition is 101% (active).

As to `N=c1c2c(-c3ccccc3)c(-c3ccccc3)n(Cc3ccccc3)c2ncn1CCO`, the inhibition is 71.5% (active).

As for `COc1cccc(Cn2c(NCc3cccnc3)nc3c2c(=O)n(C)c(=O)n3C)c1`, the inhibition is 55.5% (active).

As to `CC(C)(O)C#Cc1ccc([C@@H]2C[C@H]3CN(c4ccccc4)C(=O)[C@]34CCCN24)s1`, the inhibition is 82% (active).

In the case of `O=C(N/N=C(\c1ccccc1)c1cccnc1)c1cccc(F)c1`, the inhibition is 97.7% (active).

These data come from PubChem BioAssay.
